Screening results: PubChem, several laboratories
Wnt act: activates Wnt/beta-catenin signaling in a reporter cell assay; actives 1.2% (n = 300,000); activator, plate reader; activation, % at 9.35 µM; in the data active = activation above about 30%, passing the limit was not always enough; inconclusive = no clear call, values can overlap the other calls;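 also: 0% = neutral control wells and 100% = positive control wells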
ssDAF12 agonist: activators of S. stercoralis DAF-12 nuclear receptor. HEK293 ssDAF-12/GRIP1 lit1-tk-luc reporter, luminescence; % of 3 µM dafachronic acid response. activation, % at 6.8 µM. actives 1% (n = 370,000). AID 652126;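 active = activation above the mean over all tested compounds plus 3 SD, cut at about 0.9% in these data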;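 also: 0% = DMSO-only wells and 100% = 3 µM delta7-dafachronic acid wells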
hgDAF12 agonist: agonists of H. glycines DAF-12 nuclear receptor; HEK293 GAL4-hgDAF12 UAS-luciferase reporter, agonist luminescence; normalized to butyrate control; activation, % at 6.8 µM; actives 1.8% (n = 370,000);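 active = activation above a cutoff set at the mean of all screened compounds plus 3 SD, cut at about 10% in these data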;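 also: 0% = DMSO wells and 100% = sodium butyrate wells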
DAX1 StAR inh: inhibitors of DAX1 repression of SF-1 activated StAR promoter; HEK293T StAR-luciferase reporter, SF-1/DAX-1 repression relief; inhibition, % at 6.8 µM; actives 1.1% (n = 370,000);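 active = inhibition above the mean over all tested compounds plus 3 SD, cut at about 3.6% in these data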;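 also: 0% = DAX-1 cells with DMSO and 100% = cells lacking DAX-1 with DMSO; higher inhibition means more luminescence from relief of DAX-1 repression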
esBAF inh: SWI/SNF esBAF complex inhibition | mouse ES cells, Bmi1-luciferase knock-in reporter, 24 h; 100% = twice the neutral-well signal | AID 602393 | actives 2% (n = 350,000) | reporter increase, % at 12.5 µM; in the data active = activation above about 40%; inconclusive = no clear call, values can overlap the other calls;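 also: 0% = median of the plate's neutral control wells and 100% = double that signal; a rise in the Bmi1 reporter signal indicates esBAF inhibition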
hcDAF-12 act: activators of H. contortus DAF-12 nuclear receptor | HEK293 hcDAF-12 lit1-tk-luc reporter, luminescence; 0% DMSO, 100% Δ7-dafachronic acid | activation, % at 6.8 µM | actives 1.4% (n = 370,000) | AID 652067;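 active = activation above the mean of all tested compounds plus 3 SD, cut at about 5.5% in these data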;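 also: 100% = response to 3 µM Δ7-dafachronic acid high control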
DAX1 conf: confirmation of human DAX1 (NR0B1) inhibitors; HEK293T StAR-promoter luciferase reporter, SF-1/DAX-1 repression; shares compounds with DAX1 StAR inh; actives 87% (n = 2,400); AID 652134; inhibition, % at 6.8 µM;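 active = inhibition above the average of every tested compound plus 3 SD, cut at about 3.8% in these data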;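 also: 0% = DAX-1 cells with DMSO and 100% = no DAX-1 control cells with DMSO; active compounds raise luminescence by relieving repression of the StAR reporter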
Target sequence (P51843 whole entry, looked up): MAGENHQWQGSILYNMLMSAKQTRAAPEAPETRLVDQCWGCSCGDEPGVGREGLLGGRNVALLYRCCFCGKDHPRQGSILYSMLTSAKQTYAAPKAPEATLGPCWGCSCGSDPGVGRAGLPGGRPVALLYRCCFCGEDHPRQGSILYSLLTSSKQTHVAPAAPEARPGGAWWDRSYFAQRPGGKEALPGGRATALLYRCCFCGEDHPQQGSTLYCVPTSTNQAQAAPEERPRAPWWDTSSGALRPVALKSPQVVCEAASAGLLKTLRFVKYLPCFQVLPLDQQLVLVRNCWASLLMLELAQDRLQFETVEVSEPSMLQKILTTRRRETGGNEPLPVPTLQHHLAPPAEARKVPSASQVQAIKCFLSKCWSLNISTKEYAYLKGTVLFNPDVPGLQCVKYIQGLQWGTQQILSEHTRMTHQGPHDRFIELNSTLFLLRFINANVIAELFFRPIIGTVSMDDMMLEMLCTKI
SF1 mutant ctr: nonselective inhibitor or artifact in SF-1 mutant DAX1 counter-screen; shares compounds with DAX1 StAR inh; HEK293 StAR-luciferase, SF-1 AF2 mutant, luminescence; inhibition, % at 6.8 µM; actives 78% (n = 2,400); AID 652136;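 active = inhibition above the mean of all tested compounds plus 3 SD, cut at about 3% in these data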;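 also: 0% = DAX-1 transfected cells with DMSO and 100% = cells without DAX-1 with DMSO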
LXR ag: LXR-beta agonism as hcDAF-12 counter-screen | 3,400 tested, under 10 active | AID 743027 | HEK293 Gal4-LXR tk-luc reporter, luminescence, 24 h; normalized: DMSO 0%, positive control 100% | shares compounds with hcDAF-12 act | activation, % at 6.8 µM;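 active = mean percent activation of the reporter above a cutoff set as the average over tested compounds plus their standard deviation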
hcDAF12 conf: hcDAF-12 agonism, confirmation assay; HEK293 hcDAF-12 lit1-tk-luc reporter, luminescence; % of Δ7-dafachronic acid response; actives 61% (n = 3,400); shares compounds with hcDAF-12 act; activation, % at 6.8 µM;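 active = mean activation across triplicate tests above the threshold derived from the earlier primary screen, cut at about 5.5% in these data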;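 also: 0% = DMSO only wells and 100% = 3 µM Δ7-dafachronic acid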
hgDAF12 ag: hgDAF-12 agonism, confirmation assay. shares compounds with hgDAF12 agonist. HEK293 GAL4-hgDAF12 luciferase reporter, agonist mode; percent of butyrate response. activation, % at 6.8 µM. actives 80% (n = 3,300). AID 743050;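 active = mean activation over triplicate wells above the hit cutoff derived from the earlier primary screen, cut at about 11% in these data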;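 also: 0% = DMSO low control and 100% = 2 mM sodium butyrate high control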
LXR ag 2: counter-screen for DAF-12 agonists: agonists of human LXR-beta; shares compounds with hgDAF12 agonist; HEK293 Gal4-LXR luciferase reporter, 24 h; activation, % at 6.8 µM; 3,300 tested, under 10 active; AID 743051;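 active = mean activation of the triplicate above a set limit carried over from the primary screen, none filed active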
Starred values were filed as active, the others as inactive; ? = inconclusive; nt = not tested or not shown. Rows were chosen to be rich in hits. Some 4.2% of all compounds tested hit in one or more screens of this group.

SMILES	Wnt act	ssDAF12 agonist	hgDAF12 agonist	DAX1 StAR inh	esBAF inh	hcDAF-12 act	DAX1 conf	SF1 mutant ctr	hgDAF12 ag	LXR ag 2	others
COCCCNC(=O)c1cc2c(-c3ccc(Cl)cc3)nn(C)c2s1	1	0	0	0	4	4	nt	nt	nt	nt
Cc1noc(C)c1NC(=O)N(C)C[C@H]1Oc2ccc(NC(=O)Nc3ccc4c(c3)OCO4)cc2CC(=O)N([C@H](C)CO)C[C@@H]1C	nt	nt	nt	nt	2	nt	nt	nt	nt	nt
COc1ccccc1NC(=S)N/N=C/c1ccc(O)cc1	-1	-1	19*	5.5*	nt	6.1*	16*	8.4*	20*	1
COC(=O)c1cc(-c2ccccc2)c(=O)n2c1CCC2	nt	-1	1	0	nt	-1	nt	nt	nt	nt
Cn1ccnc1SCC(=O)N1CCc2ccccc21	13	0	20*	5.5*	15	3	7.1*	5.6*	9	0
O=C(CSc1ccccn1)N1CCc2ccccc21	5	0	16*	6.9*	nt	2	12*	5.7*	14*	1
C[C@H](O)C#Cc1cnc2c(c1)C(=O)N([C@@H](C)CO)C[C@H](C)[C@H](CN(C)C(=O)CC1CC1)O2	nt	nt	nt	nt	1	nt	nt	nt	nt	nt
CC=Cc1ccc2n(c1=O)C[C@H]1[C@H](CO)[C@@H](C(=O)NCCC)[C@@H]2N1Cc1nccs1 (mixture of isomers)	nt	nt	nt	nt	-1	nt	nt	nt	nt	nt
O=C(Nc1ccc(N2CCCCCC2)cc1)c1ccc[nH]1	?	1	15*	13*	31	7.3*	9.4*	5.8*	17*	1	LXR ag=2;hcDAF12 conf=10.0*
C[C@H]1CN([C@@H](C)CO)S(=O)(=O)c2ccc(-c3ccc(F)cc3)cc2O[C@H]1CN(C)C(=O)C1CCCCC1	nt	nt	nt	nt	-3	nt	nt	nt	nt	nt
Cc1noc(C)c1NC(=O)N(C)C[C@@H]1Oc2ccc(NC(=O)Cc3cn(C)c4ccccc34)cc2C(=O)N([C@@H](C)CO)C[C@H]1C	nt	nt	nt	nt	-2	nt	nt	nt	nt	nt
N/C(=N\OC(=O)/C=C/c1ccccc1Cl)c1ccncc1	13	0	21*	9.2*	nt	6.8*	11*	6.3*	16*	1	LXR ag=1;hcDAF12 conf=4
CCCOC(=O)Nc1ccc(N2CCCCC2)cc1	nt	1	15*	5.3*	4	5	16*	5.8*	14*	1
N/C(=N\OC(=O)c1cccc(Cl)c1)c1ccncc1	0	0	6	1	nt	1	nt	nt	nt	nt
O=C(N/N=C/c1ccc(Cl)c([N+](=O)[O-])c1)c1ccc2c(c1)OCCO2	3	-1	1	0	7	0	nt	nt	nt	nt
O=C1NC(=S)N(C(=O)c2ccc(F)cc2)/C1=C/c1cccnc1	7	-1	6	0	nt	-1	nt	nt	nt	nt
c1cncc(-c2nc3cc4ccccc4cc3[nH]2)c1	25	1.5*	21*	7.8*	14	9.5*	11*	5.3*	21*	1	LXR ag=2;hcDAF12 conf=9.6*
Nc1cccc(-c2nc3cc(S(=O)(=O)c4ccc5oc(-c6cccc(N)c6)nc5c4)ccc3o2)c1	-21	-2	-2	0	-2	-1	nt	nt	nt	nt
O=c1oc2cc(OCc3ccc(C(F)(F)F)cc3)ccc2cc1-c1ccccn1	nt	-1	2	0	5	0	nt	nt	nt	nt
Cn1ncc2c(Nc3ccc(Cl)c(Cl)c3)ncnc21	5	-2	5	1	28	-2	nt	nt	nt	nt
Cc1ccc2oc(-c3cccc(N)c3)nc2c1	0	2.5*	23*	6.4*	-32	14*	16*	8.2*	23*	1	LXR ag=1;hcDAF12 conf=10*
C[C@@H]1CN([C@H](C)CO)S(=O)(=O)c2ccc(C#CC3CC3)cc2O[C@H]1CN(C)C(=O)CC1CC1	nt	nt	nt	nt	5	nt	nt	nt	nt	nt
Clc1ccc(/C=C/c2nc3ccccc3[nH]2)cc1	20	0	14*	4.5*	-49	7.7*	11*	5.8*	13*	1	LXR ag=2;hcDAF12 conf=8.9*
O=c1c2ccccc2nnn1CCc1ccccc1	43*	0	16*	10.0*	20	7.1*	12*	6.4*	15*	1	LXR ag=2;hcDAF12 conf=7.8*
CCOc1ccccc1Nc1ccnc2cc(Cl)ccc12	2	-2	-3	0	-5	-2	nt	nt	nt	nt
SMILES	Wnt act	ssDAF12 agonist	hgDAF12 agonist	DAX1 StAR inh	esBAF inh	hcDAF-12 act	DAX1 conf	SF1 mutant ctr	hgDAF12 ag	LXR ag 2	others
C/C(=N\Nc1cccc2cccnc12)c1ccccn1	15	2.0*	28*	6.3*	nt	14*	17*	7.8*	23*	1	LXR ag=2;hcDAF12 conf=13*
C[C@H](CO)N1C[C@H](C)[C@H](CN(C)Cc2ccccc2)Oc2ccc(NS(=O)(=O)c3cn(C)cn3)cc2C1=O	nt	nt	nt	nt	0	nt	nt	nt	nt	nt
O=C(O)/C(=C\c1ccccc1)c1ccc2ccccc2c1	9	-1	-1	1	22	1	nt	nt	nt	nt
NC(=Nc1ccccc1)NC(=O)c1nc(Cl)c(N)nc1N	28	-1	17*	5.4*	13	1	8.2*	6.4*	14*	1
c1ccc(-c2nc(-c3cccs3)[nH]c2-c2ccccc2)cc1	-1	-1	-2	-1	nt	-1	nt	nt	nt	nt
CN(/N=C/c1cccnc1)c1cnc2ccccc2n1	16	4.2*	20*	7.3*	nt	12*	11*	5.8*	17*	1	LXR ag=1;hcDAF12 conf=10*
O=c1c2ccccc2nnn1CSc1ccccc1F	?	1	14*	6.5*	nt	5.9*	11*	5.3*	15*	1
N/C(=N\OC(=O)c1ccccc1Cl)c1ccncc1	13	1	14*	5.6*	nt	6.2*	6.8*	5.3*	13*	1
